Test results published in the supplement of paper PMC11732987, “Enantioselective OTUD7B fragment discovery through chemoproteomics screening and high-throughput optimisation” (Communications Chemistry, 2025).

Tests used:
Assay in all cases: log2 ratio of Biotin-Ahx-Ub-VS probe labelling (fragment/DMSO); higher = less target engagement (more negative = stronger competition), active = hit call of the paper (q ≤ 0.05, log2 ratio ≤ -1)
Conditions in all cases: compound concentration: 200 uM; treatment time: 3 h
OTUD6B = target: T1, OTUD6B (UniProt Q8N6M0)
T1 sequence (whole entry): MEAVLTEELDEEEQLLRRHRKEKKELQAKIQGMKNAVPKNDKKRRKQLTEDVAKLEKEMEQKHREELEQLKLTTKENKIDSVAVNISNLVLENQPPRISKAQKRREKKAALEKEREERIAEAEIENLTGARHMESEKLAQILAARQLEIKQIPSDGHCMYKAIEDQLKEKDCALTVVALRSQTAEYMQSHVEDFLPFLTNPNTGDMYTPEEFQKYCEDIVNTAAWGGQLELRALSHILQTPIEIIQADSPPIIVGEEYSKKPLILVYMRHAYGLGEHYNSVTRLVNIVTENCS
How it was run: (§1)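 Global-median-normalised Spectronaut label-free quantities were compared by unpaired t-test, and values are average log2 ratios of fragment over vehicle. Only proteins with ≥2 unique peptides were used. HEK293T lysate (495 µg per sample) was treated in triplicate with fragment at 200 µM or vehicle for 3 h and then with Biotin-Ahx-Ub-VS at 0.5 µM final for 1 h. Labelled DUBs were then NeutrAvidin-enriched, digested with LysC and trypsin, and run by diaPASEF LC-MS/MS.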

OTUD7B = target: T2, OTUD7B (UniProt Q6GQQ9)
T2 sequence (whole entry): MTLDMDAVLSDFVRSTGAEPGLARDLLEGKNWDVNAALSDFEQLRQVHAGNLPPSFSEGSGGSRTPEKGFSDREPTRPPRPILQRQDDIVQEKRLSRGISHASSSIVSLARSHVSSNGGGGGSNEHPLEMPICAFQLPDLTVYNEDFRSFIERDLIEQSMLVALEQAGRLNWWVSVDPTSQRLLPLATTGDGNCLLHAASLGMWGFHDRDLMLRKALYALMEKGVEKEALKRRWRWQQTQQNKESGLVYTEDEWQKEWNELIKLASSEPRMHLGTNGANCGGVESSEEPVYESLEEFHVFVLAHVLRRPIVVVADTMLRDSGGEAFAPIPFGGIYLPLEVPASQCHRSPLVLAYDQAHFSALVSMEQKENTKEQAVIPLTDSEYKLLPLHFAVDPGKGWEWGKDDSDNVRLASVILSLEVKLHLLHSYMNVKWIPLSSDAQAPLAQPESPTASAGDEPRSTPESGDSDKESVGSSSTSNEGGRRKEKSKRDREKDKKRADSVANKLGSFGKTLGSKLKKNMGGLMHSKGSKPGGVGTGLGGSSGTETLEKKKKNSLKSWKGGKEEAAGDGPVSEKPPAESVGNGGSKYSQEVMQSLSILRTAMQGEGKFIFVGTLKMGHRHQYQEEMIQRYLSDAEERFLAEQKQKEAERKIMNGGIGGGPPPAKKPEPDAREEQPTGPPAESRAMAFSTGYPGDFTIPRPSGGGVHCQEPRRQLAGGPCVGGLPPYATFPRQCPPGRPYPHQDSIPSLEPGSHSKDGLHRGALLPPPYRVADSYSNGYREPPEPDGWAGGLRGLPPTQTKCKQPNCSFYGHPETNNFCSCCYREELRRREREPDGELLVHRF
How it was run: as §1

PRPF8 = PRPF8 (UniProt Q6P2Q9)
How it was run: as §1

PSMD7 = target: T3, PSMD7 (UniProt P51665)
T3 sequence (whole entry): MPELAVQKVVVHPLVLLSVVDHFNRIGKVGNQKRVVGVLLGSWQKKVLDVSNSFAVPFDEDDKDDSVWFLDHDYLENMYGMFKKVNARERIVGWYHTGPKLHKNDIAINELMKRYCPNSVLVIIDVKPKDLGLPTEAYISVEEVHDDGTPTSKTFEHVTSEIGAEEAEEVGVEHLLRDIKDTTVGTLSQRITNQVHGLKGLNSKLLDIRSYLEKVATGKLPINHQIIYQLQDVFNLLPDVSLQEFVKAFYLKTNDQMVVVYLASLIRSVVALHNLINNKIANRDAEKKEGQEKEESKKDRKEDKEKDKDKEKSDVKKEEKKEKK
How it was run: as §1

UCHL1 = UCHL1 (UniProt P09936)
How it was run: as §1

UCHL3 = target: T4, UCHL3 (UniProt P15374)
T4 sequence (whole entry): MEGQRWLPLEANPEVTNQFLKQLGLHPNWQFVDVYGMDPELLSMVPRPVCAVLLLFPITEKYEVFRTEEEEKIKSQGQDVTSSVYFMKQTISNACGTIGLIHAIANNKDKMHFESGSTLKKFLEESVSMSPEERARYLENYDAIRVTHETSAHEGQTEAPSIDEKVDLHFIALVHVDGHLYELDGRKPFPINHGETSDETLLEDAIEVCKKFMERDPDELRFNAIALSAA
How it was run: as §1

UCHL5 = target: T5, UCHL5 (UniProt Q9Y5K5)
T5 sequence (whole entry): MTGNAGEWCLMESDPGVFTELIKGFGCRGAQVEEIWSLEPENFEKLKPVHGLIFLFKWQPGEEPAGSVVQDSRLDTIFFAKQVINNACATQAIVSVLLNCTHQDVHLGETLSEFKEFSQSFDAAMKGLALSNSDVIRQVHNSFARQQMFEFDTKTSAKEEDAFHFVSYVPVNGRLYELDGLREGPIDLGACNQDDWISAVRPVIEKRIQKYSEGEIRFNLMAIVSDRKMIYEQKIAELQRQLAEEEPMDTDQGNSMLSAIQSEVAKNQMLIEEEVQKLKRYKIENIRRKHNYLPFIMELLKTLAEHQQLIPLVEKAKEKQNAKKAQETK
How it was run: as §1

USP10 = USP10 (UniProt Q14694)
How it was run: as §1

USP15 = target: T6, USP15 (UniProt Q9Y4E8)
T6 sequence (whole entry): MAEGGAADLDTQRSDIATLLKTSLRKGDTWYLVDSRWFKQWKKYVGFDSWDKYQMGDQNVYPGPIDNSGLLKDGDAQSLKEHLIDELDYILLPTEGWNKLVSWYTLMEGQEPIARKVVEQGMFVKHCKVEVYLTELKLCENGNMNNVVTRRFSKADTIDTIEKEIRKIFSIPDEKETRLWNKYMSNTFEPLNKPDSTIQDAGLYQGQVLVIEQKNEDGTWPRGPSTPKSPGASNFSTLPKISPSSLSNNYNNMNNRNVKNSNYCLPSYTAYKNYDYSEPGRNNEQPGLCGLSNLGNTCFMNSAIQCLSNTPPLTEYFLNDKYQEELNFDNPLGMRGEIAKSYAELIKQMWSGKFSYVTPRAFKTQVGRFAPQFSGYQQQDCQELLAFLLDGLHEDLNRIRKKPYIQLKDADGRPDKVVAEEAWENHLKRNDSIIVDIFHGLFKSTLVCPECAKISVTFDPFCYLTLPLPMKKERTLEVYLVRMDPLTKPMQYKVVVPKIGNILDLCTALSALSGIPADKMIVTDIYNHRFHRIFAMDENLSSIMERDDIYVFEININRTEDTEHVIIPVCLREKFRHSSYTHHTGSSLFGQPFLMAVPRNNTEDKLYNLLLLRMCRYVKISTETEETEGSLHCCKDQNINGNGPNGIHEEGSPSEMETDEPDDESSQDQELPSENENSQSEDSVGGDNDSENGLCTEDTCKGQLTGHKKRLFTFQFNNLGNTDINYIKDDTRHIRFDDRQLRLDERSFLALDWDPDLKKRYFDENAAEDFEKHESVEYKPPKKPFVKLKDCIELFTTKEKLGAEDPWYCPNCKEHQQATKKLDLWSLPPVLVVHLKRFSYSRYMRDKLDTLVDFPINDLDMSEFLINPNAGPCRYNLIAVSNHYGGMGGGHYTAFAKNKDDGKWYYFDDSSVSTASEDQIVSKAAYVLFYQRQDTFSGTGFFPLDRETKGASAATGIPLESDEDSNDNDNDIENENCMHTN
How it was run: as §1

USP16 = USP16 (UniProt Q9Y5T5)
How it was run: as §1

Measured: log2 ratio of Biotin-Ahx-Ub-VS probe labelling

UCHL1, sequence (P09936 whole entry, looked up): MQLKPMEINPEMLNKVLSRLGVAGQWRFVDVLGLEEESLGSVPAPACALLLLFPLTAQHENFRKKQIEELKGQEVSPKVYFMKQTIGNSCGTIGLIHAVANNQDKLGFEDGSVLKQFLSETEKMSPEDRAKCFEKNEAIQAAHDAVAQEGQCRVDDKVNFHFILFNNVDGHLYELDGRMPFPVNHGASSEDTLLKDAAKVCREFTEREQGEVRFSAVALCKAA
USP16, sequence (Q9Y5T5 whole entry, looked up): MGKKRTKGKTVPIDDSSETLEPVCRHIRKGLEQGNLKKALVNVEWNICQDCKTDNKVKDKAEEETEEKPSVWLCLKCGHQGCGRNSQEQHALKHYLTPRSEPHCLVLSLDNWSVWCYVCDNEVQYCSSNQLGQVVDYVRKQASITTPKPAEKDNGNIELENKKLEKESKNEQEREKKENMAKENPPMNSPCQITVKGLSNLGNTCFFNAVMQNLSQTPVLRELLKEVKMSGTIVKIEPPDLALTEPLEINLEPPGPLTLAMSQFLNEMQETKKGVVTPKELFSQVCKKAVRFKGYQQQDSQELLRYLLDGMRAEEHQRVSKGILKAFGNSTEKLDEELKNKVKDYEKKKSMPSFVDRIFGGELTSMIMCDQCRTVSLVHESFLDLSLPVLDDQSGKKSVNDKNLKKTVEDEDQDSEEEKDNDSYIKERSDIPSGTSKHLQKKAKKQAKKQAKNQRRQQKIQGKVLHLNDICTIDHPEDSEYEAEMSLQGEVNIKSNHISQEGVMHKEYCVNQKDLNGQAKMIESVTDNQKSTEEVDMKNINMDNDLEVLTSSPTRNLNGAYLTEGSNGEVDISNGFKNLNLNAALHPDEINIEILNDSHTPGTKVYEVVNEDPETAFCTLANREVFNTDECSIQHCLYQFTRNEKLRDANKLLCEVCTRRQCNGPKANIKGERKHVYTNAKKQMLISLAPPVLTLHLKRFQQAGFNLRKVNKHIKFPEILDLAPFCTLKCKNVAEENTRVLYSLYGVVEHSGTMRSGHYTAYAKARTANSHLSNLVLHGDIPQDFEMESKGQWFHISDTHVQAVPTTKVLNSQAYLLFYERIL
USP10, sequence (Q14694 whole entry): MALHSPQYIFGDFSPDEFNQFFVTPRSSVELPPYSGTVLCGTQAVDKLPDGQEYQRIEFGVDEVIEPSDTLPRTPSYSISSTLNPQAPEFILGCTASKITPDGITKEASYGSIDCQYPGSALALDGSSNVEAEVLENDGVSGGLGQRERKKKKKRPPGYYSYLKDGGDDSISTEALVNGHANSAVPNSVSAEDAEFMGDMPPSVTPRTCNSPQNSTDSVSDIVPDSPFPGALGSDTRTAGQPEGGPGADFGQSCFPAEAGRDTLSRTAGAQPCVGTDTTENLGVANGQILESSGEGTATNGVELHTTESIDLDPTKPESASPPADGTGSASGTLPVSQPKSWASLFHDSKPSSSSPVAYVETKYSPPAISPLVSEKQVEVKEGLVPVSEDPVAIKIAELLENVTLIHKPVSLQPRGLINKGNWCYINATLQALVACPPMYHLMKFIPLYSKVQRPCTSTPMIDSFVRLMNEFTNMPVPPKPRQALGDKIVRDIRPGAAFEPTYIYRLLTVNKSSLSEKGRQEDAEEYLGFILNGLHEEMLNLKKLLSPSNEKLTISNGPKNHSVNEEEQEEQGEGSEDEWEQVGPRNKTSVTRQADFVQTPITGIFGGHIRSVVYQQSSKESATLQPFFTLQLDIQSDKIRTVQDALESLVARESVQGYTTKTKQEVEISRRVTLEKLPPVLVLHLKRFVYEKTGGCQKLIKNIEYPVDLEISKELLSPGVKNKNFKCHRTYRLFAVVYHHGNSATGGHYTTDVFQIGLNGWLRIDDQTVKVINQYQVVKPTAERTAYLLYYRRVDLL

CC(c1ccccc1)N(C)C(=O)CCl (stereo not given)
inactive: OTUD6B 0.00154 | OTUD7B -0.433 | PRPF8 -0.049 | PSMD7 0.0333 | UCHL1 -0.925 | UCHL3 0.257 | UCHL5 -0.0435 | USP10 -0.134 | USP15 -0.334 | USP16 -0.635
